The campaign covered roughly 310,000 compounds. About 17,000 (5.5%) were called active. Another 11% or so got no clear call; they are omitted. Calls follow the shape of the dose curve; as a rule, active = well fitted inhibition curve with a large enough effect; inconclusive = small, poorly fitted or top-dose-only effect, or effect the other way; inactive = no such curve, though single readings can be large or run the other way. The entries come from a sample that favours actives as a whole.
These compounds were tested against Nuclear receptor ROR-gamma (Mus musculus) (UniProt P51450) (assay: qHTS for inhibitors of ROR gamma transcriptional activity). Settings: Drosophila S2 Gal4-RORgamma UAS-luciferase reporter, 20 h; series mostly up to 53.6 µM; activity change, negative = inhibition: at the top concentration.
Nuclear receptor ROR-gamma (Mus musculus), sequence (P51450 whole entry, looked up, the tested form may be a part): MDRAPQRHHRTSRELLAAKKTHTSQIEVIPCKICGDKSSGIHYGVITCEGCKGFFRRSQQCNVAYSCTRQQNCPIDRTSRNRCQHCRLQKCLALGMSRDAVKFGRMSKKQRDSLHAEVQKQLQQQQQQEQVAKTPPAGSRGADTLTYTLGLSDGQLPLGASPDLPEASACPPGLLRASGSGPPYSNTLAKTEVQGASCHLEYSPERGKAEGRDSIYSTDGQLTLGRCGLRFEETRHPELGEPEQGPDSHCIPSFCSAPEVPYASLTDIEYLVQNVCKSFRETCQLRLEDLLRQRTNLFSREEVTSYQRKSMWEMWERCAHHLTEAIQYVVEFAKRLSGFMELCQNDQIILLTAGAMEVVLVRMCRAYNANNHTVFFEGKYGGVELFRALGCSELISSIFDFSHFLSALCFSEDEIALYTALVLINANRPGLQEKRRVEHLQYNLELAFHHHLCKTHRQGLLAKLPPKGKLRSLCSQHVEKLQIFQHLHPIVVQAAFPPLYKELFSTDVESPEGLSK
Procedure, shortened: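 Stably transfected Drosophila Schneider cells are the test system, with ROR gamma fused to Gal4 and luciferase under UAS control; luminescence is read after 20 hr of 700 uM copper sulfate induction at ambient temperature.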
% is scaled to controls: 0 for no effect and ±100 for the full control effect; potency is read from the fitted curve at half-maximal effect.
Also: nearly all actives have a fitted effect of over 60% in size.

| Structure (SMILES) | activity change, negative = inhibition | Potency |
| --- | --- | --- |
| Cc1cccc(-c2noc(CCC(=O)NC3CCCC3)n2)c1 | 7.56% (inactive) | – |
| Cn1c(COc2ccc(Cl)cc2)nc2ccccc2c1=O | 27% (inactive) | – |
| O=C(CC(=O)N/N=C\c1ccc(F)cc1)NCCc1ccccc1 | 24.3% (inactive) | – |
| O=C(NCc1ccncc1)C(=O)NCC1OCCN1S(=O)(=O)c1ccc(Br)cc1 (configuration not stated) | -10.9% (inactive) | – |
| Cc1c(S(=O)(=O)N2CC(C)CC(C)C2)c(=O)n(C)c(=O)n1C (configuration not stated) | -30.5% (inactive) | – |
| CCOc1ccc2nc(/N=C/c3nc(-c4ccccc4)oc3O)sc2c1 | -14.9% [at 10 µM] (inactive) | – |
| COc1ccc(C(=O)CCc2ccccc2O)c(OC)c1 | 3.95% [at 1.91 µM] (inactive) | – |
| COCC(=O)N1CCc2ccc(NC(=O)c3ccccc3Cl)cc2C1 | 8.09% [at 1.91 µM] (inactive) | – |
| Cc1nonc1NC(=O)c1ccccc1Br | -2.61% (inactive) | – |
| Cc1ccccc1CN1CCNC(=O)C1CC(=O)NCCC1=CCCCC1 (configuration not stated) | 6.29% (inactive) | – |
| CSc1ccc(S(=O)(=O)N2CCC(C(=O)NCc3ccncc3)CC2)cc1 | 18.3% (inactive) | – |
| COc1ccc(C(=O)NC(C)CCc2ccccc2)c(OC)c1 (configuration not stated) | 38.8% (inactive) | – |
| Cc1c(Cl)cccc1NC(=S)NCc1ccc2c(c1)OCO2 | – | 7.08 µM (active) |
| CCOc1ccc(C(=O)Nc2cccc(SC)c2)cc1 | 17.7% (inactive) | – |
| COc1ccc(C(=O)NCCCN2CCOCC2)cc1Br | 0.497% (inactive) | – |
| Cc1c(Cl)cccc1NC(=O)NCc1ccc(C)n1C | -21.2% (inactive) | – |
| CSc1ncccc1C(=O)Nc1ccc(C)cn1 | 7.85% (inactive) | – |
| Cc1cc(N=Nc2ccc3ccccc3c2)ccc1O | – | 11.2 µM (active) |
| O=C(C1CCCN(S(=O)(=O)c2ccc([N+](=O)[O-])cc2)C1)N1CCCCC1 (configuration not stated) | 17.1% (inactive) | – |
| COc1cccc(/C=C2\Sc3ccc(C(=O)NCC4CCCO4)cc3N(C)C2=O)c1 (configuration not stated) | 7.44% (inactive) | – |
| CCOC(=O)C1CCN(C(=O)C2CCCN(S(=O)(=O)c3ccc(OC)c(Cl)c3)C2)CC1 (configuration not stated) | 23.7% (inactive) | – |
| COc1cc(OC)cc(C(=O)Nc2ccc(S(=O)(=O)Nc3cc(C)on3)cc2)c1 | 1.82% (inactive) | – |

| Structure (SMILES) | activity change, negative = inhibition | Potency |
| --- | --- | --- |
| CCN1/C(=C/C(=S)Nc2ccccc2)Sc2ccccc21 | – | 3.16 µM (active) |
| COc1ccc(-c2nc3ccccc3c(=O)n2CCc2ccc(O)cc2)cc1 | 15.1% (inactive) | – |
| CCNC(=S)N(CCN(CC)CC)Cc1cc2cc3c(cc2[nH]c1=O)OCCO3 | 9.92% (inactive) | – |
| Cc1cccc(NC(=O)c2cccc(C(=O)Nc3cccc(C)c3C)n2)c1C | -10.9% [at 1.91 µM] (inactive) | – |
| COc1ccc(N2C(=O)CNC2=S)cc1 | -0.234% (inactive) | – |
| O=C(Nn1cnnc1)c1cc(Cl)ccc1Cl | -18% (inactive) | – |
| COc1ccc(C(=O)NC(=S)Nc2ccc(N3CCCC3)cc2)cc1OC | – | 0.447 µM (active) |
| O=C(NCCNc1ccccc1[N+](=O)[O-])c1ccccc1F | 20.5% (inactive) | – |
| O=c1c(-c2ccccc2)coc2cc(O)ccc12 | 28.4% (inactive) | – |
| COc1ccc(Cn2c(O)c(/C=C3/C=CC=N3)c(=O)[nH]c2=O)cc1 | -1.9% (inactive) | – |
| COc1ccc(S(=O)(=O)N2CCC(C(=O)NCc3ccco3)CC2)cc1C | -9.61% (inactive) | – |
| Cc1ccc(/C=C/C(=O)Nc2ccc([N+](=O)[O-])c(NC(=O)/C=C/c3ccc(C)o3)c2)o1 | 4.73% (inactive) | – |
| Cc1cccc(N(C(=O)Cn2nnc(-c3ccc(C)o3)n2)C(C(=O)NC2CCCC2)c2ccncc2)c1 (configuration not stated) | -41.8% (inactive) | – |
| Cc1cccc(NC(=S)NCCc2ccc(F)cc2)c1C | – | 2 µM (active) |
| Cc1cc(C)cc(N(CC(=O)NC2CCCC2)C(=O)CCC(=O)Nc2nccs2)c1 | -15.8% (inactive) | – |
| Cc1ccc(C)c(C(=O)N2CCC(n3nccc3NC(=O)C3CC3)CC2)c1 | 4.12% (inactive) | – |
| COc1ccccc1CN1CCNC(=O)C1CC(=O)N(C)CC1CCOCC1 (configuration not stated) | -8.85% (inactive) | – |
| COc1cc(-c2c(-c3ccc4c(c3)OCO4)noc2C)ccc1F | -12.6% (inactive) | – |
| C/C(=N\OCC(=O)O)c1ccc(Cl)cc1 | 2.12% (inactive) | – |
| CC1(C)Cc2ccccc2-c2[nH]c(=S)[nH]c(=O)c21 | – | 17.8 µM (active) |
| Cc1ccccc1N1CCN(C2CCCN(C(=O)c3cn4c(C)cccc4n3)C2)CC1 (configuration not stated) | -3.69% (inactive) | – |
| Cc1cc(Cl)ccc1C(=O)C1CCCN(C(=O)c2nonc2C)C1 (configuration not stated) | 25.8% (inactive) | – |

| Structure (SMILES) | activity change, negative = inhibition | Potency |
| --- | --- | --- |
| CN(Cc1ccccn1)Cc1nc(-c2ccc(Cl)cc2)no1 | -8.55% (inactive) | – |
| c1ccc(CN2CCC(N=C3NN=C(c4ccc5c(c4)OCCO5)CS3)CC2)cc1 | – | 10 µM (active) |
| CCN(Cc1ccccc1)C(=O)CN1C(=S)NC(C)(C)CC1C (configuration not stated) | – | 11.2 µM (active) |
| COc1ccc(C2/C(=C(/O)c3ccccc3)C(=O)C(=O)N2C)c(OC)c1 (configuration not stated) | -11.9% (inactive) | – |
| CC(C)C(NC(=O)c1ccc(Cl)cc1)C(=O)O (configuration not stated) | 5.86% (inactive) | – |
| COc1cccc(S(=O)(=O)NCc2ccc(C(=O)NCc3ccccn3)cc2)c1 | -42.1% (inactive) | – |
| COc1cc(C(=O)NC2CCN(Cc3ccccc3)CC2)cc(Cl)c1OC(C)C | -13.7% (inactive) | – |
| C/C(=N\NC(N)=S)c1ccncc1 | -38.1% (inactive) | – |
| COc1ccc(OCC(O)CN(C)C(=O)C(C)Oc2ccccc2)cc1 (configuration not stated) | 11.1% (inactive) | – |
| CCn1cc(/C=C(\NC(=O)c2ccc(C)cc2)C(=O)NCCN2CCOCC2)c2ccccc21 | 6.77% (inactive) | – |
| Cn1cc(S(=O)(=O)Nc2ccc(Cl)cc2Cl)c(=O)n(C)c1=O | -23.8% (inactive) | – |
| CCC1(CC)Cc2ccccc2-c2nc(CCl)[nH]c(=O)c21 | – | 11.2 µM (active) |
| Cc1scc(C(=O)NNC(=S)NCC(C)C)c1C | – | 1.78 µM (active) |
| O=S(=O)(c1ccc(Cl)cc1)c1nc(-c2ccccc2F)oc1NCCN1CCOCC1 | 38.8% (inactive) | – |
| COc1cc(OC)cc(C(=O)Nc2nnc(SCC(=O)NCC3CCCO3)s2)c1 (configuration not stated) | 4% (inactive) | – |
| O=C(CCN1CCN(C/C=C/c2ccccc2)CC1)Nc1ccccc1Cl | -1.61% (inactive) | – |
| COc1ccc(C(=O)Nc2ccccc2C(=O)N2CCN(c3ccccc3)CC2)cc1 | 13% (inactive) | – |
| COc1cc(Nc2nc3ccc(Cl)cc3n3cnnc23)cc(OC)c1OC | -4.72% (inactive) | – |
| COc1ccc(COC(=O)c2ccc(Cl)c(S(=O)(=O)N3CCOCC3)c2)cc1F | -12.6% (inactive) | – |
| COCCN1CCN(C(=O)c2cc(COc3ccc(F)cc3Cl)on2)CC1 | 4.15% (inactive) | – |
| C/C=C/C(=O)OCc1csc(CC(=O)Nc2ccccc2C)n1 | -16.8% (inactive) | – |
| Cc1ccc2nc(NCCCNC(=O)c3cnccn3)c(C#N)cc2c1 | -1.25% (inactive) | – |

| Structure (SMILES) | activity change, negative = inhibition | Potency |
| --- | --- | --- |
| Cc1ccc(Nc2nnc(SCc3ccccc3)s2)cc1 | 10.7% (inactive) | – |
| Cc1cc(C)n(-c2ccc(NC(=O)C3CCCCN3C(=O)c3cccs3)cc2)n1 (configuration not stated) | -11.8% (inactive) | – |
| COc1ccc(-c2cc(C(=O)N3CCN(Cc4ccc5c(c4)OCO5)CC3)on2)cc1OC | 0.905% (inactive) | – |
| Cc1ccccc1C(=O)NC(=S)Nc1ccc(N2CCN(C(=O)c3ccccc3)CC2)cc1 | – | 22.4 µM (active) |
| Cc1ccccc1NC(=S)N(CCCN1CCOCC1)Cc1cccs1 | -24.3% (inactive) | – |
| Cc1cc(C)nc(S/C=C/C(=O)c2ccccc2)n1 | – | 6.31 µM (active) |
| COc1ccc(/C=C2\SC(=N)N(c3ccc(F)cc3)C2=O)cc1 | -15% (inactive) | – |
| Cc1ccc(Nc2ccccc2N)cc1 | – | 11.2 µM (active) |
| CC(NC(=O)c1ccco1)C(=O)Nc1nc(-c2ccccn2)cs1 (configuration not stated) | – | 11.2 µM (active) |
| COc1cc(/C=N/N2CCN(c3ccccc3)CC2)ccc1OC(C)=O | 22.3% (inactive) | – |
| COc1ccccc1N(CC(=O)N/N=C(\C)c1ccccc1O)S(=O)(=O)c1ccc(C)cc1 | – | 0.562 µM (active) |
| COc1cc(/C=N/NC(=O)Cc2ccccc2)cc(OC)c1OC | 0.299% (inactive) | – |
| CN(Cc1ccccc1)C(=O)c1cccc(C(=O)N(C)Cc2ccccc2)c1 | -14.3% (inactive) | – |
| COC(=O)c1ccc(CNC(=O)c2ccc3oc(C(C)C)nc3c2)cc1 | -3.51% (inactive) | – |
| CCOc1ccc(CN2CCN(CCCc3ccccc3)C(CCO)C2)cc1 (configuration not stated) | 2.1% (inactive) | – |
| CCOc1ccc(-c2nnc(-c3ccco3)o2)cc1 | – | 15.8 µM (active) |
| COc1ccc(/C=C/C2=CC(C)(C)NC(=S)N2)c(OC)c1 | – | 1.26 µM (active) |
| C=CCn1c(SCC(=O)NCCCO)nc2sc3c(c2c1=O)CCC3 | 12.8% (inactive) | – |
| COc1cccc(C(C(=O)NC2CCCC2)N(C(=O)c2ccco2)c2cccc(C(C)=O)c2)c1OC (configuration not stated) | 27% (inactive) | – |
| O=c1[nH]n(-c2cccc(Cl)c2)c2ncccc12 | 13.5% (inactive) | – |
| CN(Cc1cccnc1)C(=O)c1cc(COc2ccc3ncccc3c2)on1 | – | 4.47 µM (active) |
| Clc1ccc(CSc2nnc(/C=C/c3ccccc3)o2)c(Cl)c1 | 15.2% (inactive) | – |

| Structure (SMILES) | activity change, negative = inhibition | Potency |
| --- | --- | --- |
| O=C(CN(C(=O)c1nsc(Cl)c1Cl)c1cccc(F)c1)NC1CCCC1 | -2.43% (inactive) | – |
| O=C(NCc1ccccc1Cl)C1CCN(c2ncnc3c2nc2n3CCCCC2)CC1 | -7.55% (inactive) | – |
| CCCC[C@H]1COCCS(=O)(=O)N1Cc1cccc(Cl)c1 | 2.35% (inactive) | – |
| CC1CCN(C(=O)/C(=C\c2ccccc2)NC(=O)c2ccccc2)CC1 | -6.2% (inactive) | – |
| CCCCc1nc2c(=O)[nH]c3ccccc3c2o1 | 5.13% (inactive) | – |
| COc1ccc(-c2csc(NC(=O)CCCc3cccs3)n2)cc1 | 22.6% (inactive) | – |
| CCOc1cc(NC(=S)NCCCOC)c(OCC)cc1NC(=O)c1ccco1 | – | 20 µM (active) |
| CCOC(=O)C1(Cc2ccccc2C)CCCN(C(=O)c2ccc(COC)o2)C1 (configuration not stated) | 21% (inactive) | – |
| O=C(NC(Cc1ccc(O)cc1)C(=O)O)/C(=C/c1ccccc1)NC(=O)c1ccccc1 (configuration not stated) | -2.76% (inactive) | – |
| Fc1ccc(-c2ccc(CNCc3ccccn3)o2)cc1Cl | – | 11.2 µM (active) |
| CCSCc1nc(N)nc(NCCc2ccccc2)n1 | -4.9% (inactive) | – |
| Cc1cccc(NS(=O)(=O)c2cc(Cl)ccc2Cl)n1 | -5.36% (inactive) | – |
| O=C(NCCOCc1ccc(Cl)cc1)c1ncn[nH]1 | -4.46% (inactive) | – |
| C=CCn1c(C23CC4CC(CC(C4)C2)C3)n[nH]c1=S | – | 2.82 µM (active) |
| O=C(O)c1ccccc1-c1ccccc1C(=O)Nc1ccccc1Br | -14.5% (inactive) | – |
| Cc1ccc(-n2nc3c(=O)n(C(C)C(=O)NCc4ccc5c(c4)OCO5)nc(C)c3c2C)cc1 (configuration not stated) | 26.2% (inactive) | – |
| COc1ccc(CCNC(=O)c2ccccc2OCc2ccccc2)cc1 | 23% (inactive) | – |
| Cc1ccc(CNC(=O)Cc2cn(C)c3ccccc23)cc1 | 24.8% (inactive) | – |
| CCOC(=O)c1c(NC(=O)CCC(=O)NCc2ccco2)sc2c1CCCC2 | -15.2% (inactive) | – |

From PubChem BioAssay AID2551 (National Center for Advancing Translational Sciences (NCATS), 2010)
